# High-throughput results as filed in PubChem.
# In the library only some 1.4% were active in any assay of this set; here they are far more common.
# CD11b adhes enh = increases human CD11b/CD18 adhesion to fibrinogen | K562 CD11b/CD18 adhesion to fibrinogen, ATPlite luminescence | activation, % at 10 µM | hit rate 0.07% among 93,000 | P05107+P11215;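 active = 10 µM primary screen giving 50% or more activity, confirmed by 40% or more on retest at that dose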
# GALR2 agonist = activates the human galanin receptor 2; GALR2-expressing cells, agonist activation read-out; activation, % (test concentration not listed); hit rate 0.48% among 140,000; in the data active = activation above about 5%, passing the limit was not always enough;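 also: 0% = vehicle buffer wells and 100% = reference agonist at full effect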
# Target sequence (O43603 whole entry, looked up): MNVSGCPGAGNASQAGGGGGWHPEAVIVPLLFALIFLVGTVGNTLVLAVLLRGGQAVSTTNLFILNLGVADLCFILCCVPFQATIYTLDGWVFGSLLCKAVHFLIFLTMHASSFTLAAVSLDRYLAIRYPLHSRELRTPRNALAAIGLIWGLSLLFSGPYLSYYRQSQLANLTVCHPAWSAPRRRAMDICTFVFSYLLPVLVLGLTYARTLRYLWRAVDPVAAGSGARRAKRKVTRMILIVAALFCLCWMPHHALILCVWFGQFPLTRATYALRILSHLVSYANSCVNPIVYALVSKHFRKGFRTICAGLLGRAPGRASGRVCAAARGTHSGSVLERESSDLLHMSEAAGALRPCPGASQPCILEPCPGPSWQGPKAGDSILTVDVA
# GALR2 blocker = antagonists of human galanin receptor 2 (GALR2); O43603; GALR2-expressing cells, antagonist mode; inhibition, % at 4 µM; hit rate 0.39% among 140,000; AID 828;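 also: cells stimulated with galanin 1-16 at roughly its EC80; 0% = agonist challenge control and 100% = basal control without agonist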
# S1P2 blocker = blocks the human S1P2 receptor | hit rate 0.21% among 97,000 | cell-based S1P2 antagonist assay, inhibition at 5 uM | inhibition, % at 5 µM; in the data active = inhibition above about 45%;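 also: CRE beta-lactamase reporter cells expressing human S1P2 stimulated with S1P; 0% = agonist at EC80 alone and 100% = agonist plus reference antagonist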
# Target sequence (O95136 whole entry, looked up): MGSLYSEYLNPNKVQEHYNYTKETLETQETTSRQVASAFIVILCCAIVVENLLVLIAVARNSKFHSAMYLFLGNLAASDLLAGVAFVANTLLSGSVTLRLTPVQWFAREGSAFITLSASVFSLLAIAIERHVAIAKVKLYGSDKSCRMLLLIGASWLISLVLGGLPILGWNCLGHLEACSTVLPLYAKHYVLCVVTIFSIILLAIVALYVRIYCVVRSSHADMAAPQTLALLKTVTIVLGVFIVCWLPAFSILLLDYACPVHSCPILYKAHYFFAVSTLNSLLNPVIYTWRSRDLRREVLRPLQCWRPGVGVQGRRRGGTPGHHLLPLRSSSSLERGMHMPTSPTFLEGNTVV
# S1P2 agonist = activates the human S1P2 receptor. activation, % at 4.5 µM. O95136. S1P2-expressing cell line, agonist reporter read-out. hit rate 0.46% among 97,000; in the data active = activation above about 16%;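 also: 0% = vehicle low control and 100% = maximal reference agonist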
# Mac1 fbg inh = inhibitors of human CD11b/CD18 binding to fibrinogen; inhibition, % at 10 µM; hit rate 0.54% among 93,000; K562 CD11b/CD18 adhesion to fibrinogen, ATPlite luminescence; Mn2+ added to activate the integrin;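 active = primary inhibition of 50% or more at 10 µM, then 40% or more on retest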
# GALR2 agon conf = confirmation of human galanin receptor 2 (GALR2) agonists; shares compounds with GALR2 agonist; GALR2-expressing cells, agonist activation; activation, % at 5.6 µM; hit rate 10% among 460; AID 864; in the data active = activation above about 8.4%;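 also: 0% = buffer-only vehicle wells and 100% = full reference agonist response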
# BLA act counter = activates beta-lactamase reporter in GALR2 agonist counterscreen; shares compounds with GALR2 agonist; CHO NFAT-bla reporter, beta-lactamase FRET activation; activation, % at 5.6 µM; hit rate 10% among 460;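 active = activation above the screen-wide mean activation plus 3 SD, cut at about 8% in these data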;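 also: 0% = DMSO with PBS wells and 100% = thapsigargin positive control wells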
# GALR2 blk conf = GALR2 (human) antagonism confirmed | shares compounds with GALR2 blocker | GALR2-expressing cells, antagonist mode, inhibition | inhibition, % at 4 µM | hit rate 60% among 480;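 also: cells stimulated with galanin at about its EC80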
# BLA inh counter = inhibits beta-lactamase reporter in GALR2 antagonist counterscreen | inhibition, % at 4.2 µM | CHO NFAT-BLA reporter, beta-lactamase FRET, thapsigargin-stimulated | hit rate 36% among 480 | AID 867 | shares compounds with GALR2 blocker;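 active = inhibition above the mean inhibition across tested compounds plus 3 SD, cut at about 27% in these data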;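 also: 0% = 500 nM thapsigargin stimulated wells and 100% = unstimulated BSA only wells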
# * = called active by the depositor; x = no result shown. Rule as the data show it, unless noted: active = inhibition above about 27%; inactive = the rest.
SMILES,CD11b adhes enh,GALR2 agonist,GALR2 blocker,S1P2 blocker,S1P2 agonist,Mac1 fbg inh,GALR2 blk conf,BLA inh counter,others
COc1cccc(C2C(C(=O)Nc3nc4ccccc4s3)=C(C)NC3=C2C(=O)CC(C)(C)C3)c1OC (stereo not drawn),-4.3,6.3,1.3,-16.8,11.4,-6.7,x,x,
N#C/C(=C\c1ccc(Sc2nc3ccccc3[nH]2)o1)c1ccccc1,-8.2,-2.3,6.4,-22.0,-2.5,98.6,x,x,
CN(C)c1ccc(/C=C/c2nc3ccccc3s2)cc1,-8.5,20.0*,44.8*,57.7*,0.7,24.0,31.7*,41.3*,GALR2 agon conf=5.9;BLA act counter=9.6*
CN(C(=O)COc1ccccc1C(=O)NCCOc1ccccc1)c1ccccc1,x,-1.8,28.8*,x,x,x,42.6*,12.3,
COc1cccc(C2CC3(CC(C)(C)NC(=S)N3)Oc3cc(O)ccc32)c1 (stereo not drawn),x,0.3,1.3,x,x,x,x,x,
CCOC(=O)N1CCN(c2ncnc3c2[nH]c2ccc(F)cc23)CC1,-4.8,-1.5,37.9*,58.5*,-7.4,-1.3,46.5*,4.3,
Oc1ccccc1/C=N/Nc1ncc(Br)cn1,x,-1.1,8.4,x,x,x,x,x,
CCOC(=O)c1ccccc1N/C=C/C(=O)c1cccs1,20.7,-0.8,27.2*,x,x,5.0,27.0*,11.4,
CCOC(=O)C1CCCN(C(=O)CCCOc2cc(=O)n(C)c3ccccc23)C1 (stereo not drawn),12.9,-1.0,4.6,15.0,-7.6,-0.2,x,x,
Cc1ccc(/C=C(\C#N)c2nc3ccccc3[nH]2)s1,1.5,-2.7,29.8*,-18.9,-1.6,12.8,33.7*,21.0,
CC(=O)c1c(C)[nH]c(C(=O)OCc2ccccc2)c1C,x,-0.7,3.7,x,x,x,x,x,
COC(=O)C1C(O)=C(C=NCC(C)N=CC2=C(O)C(C(=O)OC)C(C)(C)CC2=O)C(=O)CC1(C)C (stereo not drawn),-1.0,0.2,6.0,9.3,-8.5,1.9,x,x,
Cn1nnnc1SCC(=O)c1ccc(Br)s1,2.8,-2.0,-2.0,6.6,-11.1,-12.0,x,x,
Cc1ccc(C2CC(=O)Nc3cc4c(cc32)OCO4)o1 (stereo not drawn),-1.5,-1.7,34.4*,-16.7,-4.7,3.2,1.2,0.8,
CCOC(=O)C1=C(CSc2nc(-c3ccccc3)ccc2C#N)OC(N)=C(C#N)C1c1cccnc1 (stereo not drawn),0.3,-1.1,28.6*,5.8,-7.6,-5.8,29.7*,17.0,
Cc1c(Cl)cccc1N1C(=O)C(N2C(=O)c3cccc([N+](=O)[O-])c3C2=O)C1c1cccs1 (stereo not drawn),x,-2.5,2.6,-15.1,-6.8,x,x,x,
O=C(NCCc1ccccc1)c1ccc2c(c1)N(Cc1ccccc1)C(=O)CS2=O (stereo not drawn),-2.6,-1.0,6.0,x,x,-8.6,x,x,
CCOC(=O)/C(=C\c1cccnc1)C(=O)c1cc(C(C)=O)c(Nc2ccccc2)s1,-3.3,-2.5,54.0*,59.6*,14.8,37.5,79.2*,71.3*,
CC(=O)c1c(C)[nH]c(C(=O)OCCCCN2C(=O)c3ccccc3C2=O)c1C,-4.8,-0.3,32.2*,63.1*,-2.2,49.0,38.7*,6.6,
CC(CC(=O)c1cccs1)CC(=O)c1cccs1,0.7,-3.5,32.5*,15.1,-8.6,0.7,8.8,5.0,
COc1cc(C(=O)NC(=S)Nc2ccc([N+](=O)[O-])cc2C)cc(OC)c1OC,x,-1.1,49.5*,x,x,x,7.2,3.9,
CCCCOc1ncnc2c1[nH]c1ccccc12,-5.6,-1.6,36.4*,31.4,-9.8,23.1,45.2*,13.7,
CCOc1cccc(OCCOCCNC(C)(C)C)c1,x,-1.2,6.6,x,x,x,x,x,
O=c1oc2cc(O)ccc2cc1-c1nc2c(s1)CCc1ccccc1-2,x,13.7*,36.6*,x,x,x,65.9*,70.0*,GALR2 agon conf=3.8;BLA act counter=0.9
CCN1CCc2c(sc(NC(=O)Nc3ccc(Cl)c(Cl)c3)c2C(N)=O)C1,x,-1.2,27.4*,x,x,x,24.7,20.7,
SMILES,CD11b adhes enh,GALR2 agonist,GALR2 blocker,S1P2 blocker,S1P2 agonist,Mac1 fbg inh,GALR2 blk conf,BLA inh counter,others
CN(C)Cc1ccc(F)cc1Sc1ccc(Cl)cc1Cl,x,2.1,-8.9,x,x,x,x,x,
CCOC(=O)c1ccccc1NC(=O)c1cccs1,-3.2,0.5,-1.9,0.4,-5.5,-4.5,x,x,
O=C(OCn1ncc(Br)c(Br)c1=O)c1c(F)cccc1F,-1.7,-5.2,96.5*,69.0*,-6.9,23.7,94.2*,98.4*,
Cc1c(C)n(C)c2ccc([N+](=O)[O-])cc12,x,0.4,2.9,0.6,-7.8,x,x,x,
Nc1cc(OC(=O)c2ccco2)nn1S(=O)(=O)c1ccc(F)cc1,-7.8,-0.7,1.0,12.6,-6.5,11.5,x,x,
Cn1nc(-c2ccc(Cl)cc2)nc2c(=O)n(C)c(=O)nc1-2,x,4.4,93.9*,99.4*,-3.4,x,99.8*,94.8*,
O=C(Nc1ccccc1)N(Cc1ccc(Cl)cc1)CC(O)C(F)(F)F (stereo not drawn),x,3.9,4.3,-8.3,-7.0,x,x,x,
COC(=O)c1ccc(C(C(=O)NCc2ccccc2)N(Cc2cccs2)C(=O)c2cnccn2)cc1 (stereo not drawn),-2.4,-2.3,-1.5,21.9,-5.9,3.5,x,x,
O=C(CSc1nnnn1Cc1ccccc1)NCC(=O)c1ccccc1,5.8,-0.4,-4.1,-8.5,-4.5,-43.0,x,x,
CC(C)CC(COCc1ccc(F)cc1)N1CCN(C(=O)c2cccc(C(F)(F)F)c2)CCC1=O (stereo not drawn),x,-0.6,-7.0,x,x,x,x,x,
Cc1ccc(O)c(-c2cc(C(F)(F)C(F)F)nc(-c3ccccc3)n2)c1,x,-1.5,-6.4,4.5,-2.8,x,x,x,
Clc1ccc2nc(N3CCNCC3)nc(-c3ccccc3)c2c1,0.0,24.1*,35.3*,2.5,59.2*,37.3,30.2*,49.7*,
COc1ccc(NC(=O)c2cc(S(=O)(=O)N(C)C)ccc2N2CCCC2)cc1Cl,x,-1.1,28.3*,x,x,x,2.3,-0.2,
Cc1ccc(/C=N/Nc2ccnc3cc(Cl)ccc23)c(C)c1,25.8,13.6*,31.8*,x,x,48.4,41.8*,42.4*,GALR2 agon conf=19.4*;BLA act counter=10.0*
Nc1c(C(=O)Nc2nccs2)sc2nc(-c3cccs3)cc(C(F)(F)F)c12,59.0,-1.0,47.1*,19.2,-6.9,-8.6,26.8,15.4,
COc1cc(/C=C2\CC/C(=C\c3cc(OC)c(O)c(OC)c3)C2=O)cc(OC)c1O,x,-1.7,57.8*,x,x,x,40.7*,30.5*,
CCC(C)NCC(O)COCc1ccc(Cl)cc1 (stereo not drawn),1.2,-3.1,-1.4,-0.3,-6.5,7.0,x,x,
CCCCOc1ncnc2c1[nH]c1ccc(F)cc12,-7.3,-2.7,37.3*,63.3*,1.3,79.8,34.7*,-3.5,
CC(C)(C)C1=C(C#N)C(c2ccncc2)C(C#N)=C(N)O1 (stereo not drawn),x,0.9,32.1*,x,x,x,14.2,4.2,
CC1C/C(=C\c2cccnc2)C(=O)/C(=C/c2cccnc2)C1 (stereo not drawn),x,-0.6,36.0*,x,x,x,43.8*,20.3,
